Paper PMC11006913

How the values were obtained:
Assay in all cases: PBM; 200 nM protein, PBS
Settings in all cases: dsDNA, one strand shown
HOXD13 [1] = target: HOXD13 (Homo sapiens, UniProt P35453 263-343, T313R)
HOXD13 [2] = target: HOXD13 (Homo sapiens, UniProt P35453 263-343)
HOXD13 [3] = target: HOXD13 (Homo sapiens, UniProt P35453 263-343, T313A)
NKX2-6 = target: T1, NKX2-6 (Homo sapiens, UniProt A6NCS4 118-204)
T1 sequence: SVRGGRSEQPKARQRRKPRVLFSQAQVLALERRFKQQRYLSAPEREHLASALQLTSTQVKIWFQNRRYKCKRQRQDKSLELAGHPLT

SIX6 = target: T2, SIX6 (Homo sapiens, UniProt O95475 114-200, T165A)
T2 sequence: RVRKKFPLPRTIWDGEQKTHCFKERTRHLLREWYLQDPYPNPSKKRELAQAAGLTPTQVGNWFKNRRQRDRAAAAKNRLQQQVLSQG

Chain of HOXD13 (Homo sapiens, UniProt P35453 263-343) (P35453 263-343): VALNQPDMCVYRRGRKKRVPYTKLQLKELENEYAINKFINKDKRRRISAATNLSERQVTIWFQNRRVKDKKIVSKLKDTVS
Chain of HOXD13 (Homo sapiens, UniProt P35453 263-343, T313A) (P35453 263-343 T313A): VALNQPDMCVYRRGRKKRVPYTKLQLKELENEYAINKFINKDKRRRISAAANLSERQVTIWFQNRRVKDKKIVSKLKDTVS
Chain of HOXD13 (Homo sapiens, UniProt P35453 263-343, T313R) (P35453 263-343 T313R): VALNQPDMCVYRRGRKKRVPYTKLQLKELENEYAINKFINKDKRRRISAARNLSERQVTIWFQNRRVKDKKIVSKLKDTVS

Sequence	binding signal (HOXD13 [1])	binding signal (HOXD13 [2])	binding signal (HOXD13 [3])	binding signal (NKX2-6)	binding signal (SIX6)
CTACGTAG	9.84 upbm affinity estimate (log intensity, higher = more binding, comparable within an allelic series)	9.97 upbm affinity estimate (log intensity, higher = more binding, comparable within an allelic series)	9.71 upbm affinity estimate (log intensity, higher = more binding, comparable within an allelic series)		
AAGGCGAG	9.65 upbm affinity estimate (log intensity, higher = more binding, comparable within an allelic series)	9.72 upbm affinity estimate (log intensity, higher = more binding, comparable within an allelic series)	9.78 upbm affinity estimate (log intensity, higher = more binding, comparable within an allelic series)		
GTTGTAAA	10.6 upbm affinity estimate (log intensity, higher = more binding, comparable within an allelic series)	11.8 upbm affinity estimate (log intensity, higher = more binding, comparable within an allelic series)	11.7 upbm affinity estimate (log intensity, higher = more binding, comparable within an allelic series)		
CGCACAGC	9.44 upbm affinity estimate (log intensity, higher = more binding, comparable within an allelic series)	9.48 upbm affinity estimate (log intensity, higher = more binding, comparable within an allelic series)	9.53 upbm affinity estimate (log intensity, higher = more binding, comparable within an allelic series)		
AGGGGGGA	9.23 upbm affinity estimate (log intensity, higher = more binding, comparable within an allelic series)	9.47 upbm affinity estimate (log intensity, higher = more binding, comparable within an allelic series)	9.55 upbm affinity estimate (log intensity, higher = more binding, comparable within an allelic series)		
CATCGGGG	9.56 upbm affinity estimate (log intensity, higher = more binding, comparable within an allelic series)	9.66 upbm affinity estimate (log intensity, higher = more binding, comparable within an allelic series)	9.72 upbm affinity estimate (log intensity, higher = more binding, comparable within an allelic series)		
CCTACCCC	9.51 upbm affinity estimate (log intensity, higher = more binding, comparable within an allelic series)	9.51 upbm affinity estimate (log intensity, higher = more binding, comparable within an allelic series)	9.59 upbm affinity estimate (log intensity, higher = more binding, comparable within an allelic series)		
TCGATCGA	9.65 upbm affinity estimate (log intensity, higher = more binding, comparable within an allelic series)	9.44 upbm affinity estimate (log intensity, higher = more binding, comparable within an allelic series)	9.58 upbm affinity estimate (log intensity, higher = more binding, comparable within an allelic series)		
CGAAGGCG	9.52 upbm affinity estimate (log intensity, higher = more binding, comparable within an allelic series)	9.45 upbm affinity estimate (log intensity, higher = more binding, comparable within an allelic series)	9.53 upbm affinity estimate (log intensity, higher = more binding, comparable within an allelic series)		
GCCGGTGA	9.57 upbm affinity estimate (log intensity, higher = more binding, comparable within an allelic series)	9.7 upbm affinity estimate (log intensity, higher = more binding, comparable within an allelic series)	9.88 upbm affinity estimate (log intensity, higher = more binding, comparable within an allelic series)		
GGGTTGAA	9.64 upbm affinity estimate (log intensity, higher = more binding, comparable within an allelic series)	9.57 upbm affinity estimate (log intensity, higher = more binding, comparable within an allelic series)	9.62 upbm affinity estimate (log intensity, higher = more binding, comparable within an allelic series)		
CATCGGGC	9.55 upbm affinity estimate (log intensity, higher = more binding, comparable within an allelic series)	9.52 upbm affinity estimate (log intensity, higher = more binding, comparable within an allelic series)	9.62 upbm affinity estimate (log intensity, higher = more binding, comparable within an allelic series)		
GAGGGGCC	9.41 upbm affinity estimate (log intensity, higher = more binding, comparable within an allelic series)	9.46 upbm affinity estimate (log intensity, higher = more binding, comparable within an allelic series)	9.41 upbm affinity estimate (log intensity, higher = more binding, comparable within an allelic series)		
ATTACGAG	10.5 upbm affinity estimate (log intensity, higher = more binding, comparable within an allelic series)	11.7 upbm affinity estimate (log intensity, higher = more binding, comparable within an allelic series)	11.4 upbm affinity estimate (log intensity, higher = more binding, comparable within an allelic series)		
CCTATAAA	11.1 upbm affinity estimate (log intensity, higher = more binding, comparable within an allelic series)	12.3 upbm affinity estimate (log intensity, higher = more binding, comparable within an allelic series)	12.1 upbm affinity estimate (log intensity, higher = more binding, comparable within an allelic series)		
CAGTGGGG	9.47 upbm affinity estimate (log intensity, higher = more binding, comparable within an allelic series)	9.55 upbm affinity estimate (log intensity, higher = more binding, comparable within an allelic series)	9.72 upbm affinity estimate (log intensity, higher = more binding, comparable within an allelic series)		
AGCCGGCC	9.49 upbm affinity estimate (log intensity, higher = more binding, comparable within an allelic series)	9.41 upbm affinity estimate (log intensity, higher = more binding, comparable within an allelic series)	9.49 upbm affinity estimate (log intensity, higher = more binding, comparable within an allelic series)		
ATTTACAA	10.7 upbm affinity estimate (log intensity, higher = more binding, comparable within an allelic series)	11.8 upbm affinity estimate (log intensity, higher = more binding, comparable within an allelic series)	11.6 upbm affinity estimate (log intensity, higher = more binding, comparable within an allelic series)		
ACTTGTTC				11.7 upbm affinity estimate (log intensity, higher = more binding, comparable within an allelic series)	
ACTGACAC					10.4 upbm affinity estimate (log intensity, higher = more binding, comparable within an allelic series)
AGTGCTAA				12 upbm affinity estimate (log intensity, higher = more binding, comparable within an allelic series)	
GAAGGCCC	9.62 upbm affinity estimate (log intensity, higher = more binding, comparable within an allelic series)	9.68 upbm affinity estimate (log intensity, higher = more binding, comparable within an allelic series)	9.79 upbm affinity estimate (log intensity, higher = more binding, comparable within an allelic series)		
TAGTGTCA					10.4 upbm affinity estimate (log intensity, higher = more binding, comparable within an allelic series)
CTTGACAC					10.3 upbm affinity estimate (log intensity, higher = more binding, comparable within an allelic series)
